Assay results reported in PubChem BioAssay (EPA / NIEHS).
Records with an inconclusive call do not appear. The source made the active and inactive calls. Rule for the calls, unless noted: active = hit-call score of the fitted dose curve at least 0.9, where 1 is the maximum; inconclusive = response in the unintended direction; inactive = score below 0.9.

Experiments:
[1] = read-out: ABC Transporter (ABCB11), ABCB11 (gene 8647); experiment: CLD_ABCB11_6hr: CellzDirect (CLD) Gene Expression Assay for ABC Transporter (ABCB11) at 6 hours (AID 2283675);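 note: hits raise ABCB11 mRNA level so AC50 marks induction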
How it was run: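 Human primary hepatocytes (two donor preparations) given fresh chemical daily at multiple concentrations, vehicle 0.2% DMSO. ABCB11 mRNA induction measured 6 h after dosing by qNPA chemiluminescence versus DMSO; cytotoxicity annotated from morphology.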

[2] = read-out: Cytochrome P450 2B6 (Homo sapiens) (UniProt P20813); experiment: CLD_CYP2B6_6hr: CellzDirect (CLD) Gene Expression Assay for xenobiotic metabolism (CYP2B6) at 6 hours (AID 2283677);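 note: actives raise CYP2B6 transcript above DMSO baseline so AC50 marks an inducer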
How it was run: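 Primary human hepatocytes dosed with chemicals at multiple concentrations, vehicle 0.2% DMSO; CYP2B6 mRNA induction measured 6 h after dosing by quantitative nuclease protection assay with chemiluminescence, gain of signal fitted relative to DMSO.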

[3] = read-out: Cytochrome P450 2C19 (Homo sapiens) (UniProt P33261); experiment: CLD_CYP2C19_6hr: CellzDirect (CLD) Gene Expression Assay for xenobiotic metabolism (CYP2C19) at 6 hours (AID 2283678)
How it was run: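 Primary human hepatocytes from two donor preparations were dosed daily, with 0.2% DMSO as vehicle, and harvested 6 h after dosing. CYP2C19 mRNA induction was measured by qNPA chemiluminescence and fitted as gain of signal against DMSO.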

[4] = CCTE_Padilla_ZF_144hpf_TERATOSCORE: (Legacy) CCTE's 144 Hour Post-fertilization zebrafish Assay Teratoscore, Padilla Lab (AID 2283679; active = hit-call score of the fitted dose curve at least 0.9, where 1 is the maximum; inactive = score below 0.9;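 for AC50: zebrafish embryos with chorions exposed by immersion from 6-8 hpf to 5 dpf with daily renewal; teratogenicity score from eye scoring of death hatching and malformations at 144 hpf; higher score means more developmental defects relative to DMSO baseline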)
How it was run: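 Larvae scored by eye at 144 hpf for death, hatching and malformations after a day in clean Hanks'. Before that, daily-renewed exposure at 80 uM (0.4% DMSO, 26C) from roughly 6-8 hpf through 5 dpf, 4 embryos per chemical.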

[5] = read-out: Cytochrome P450 3A4 (Homo sapiens) (UniProt P08684); experiment: CLD_CYP3A4_6hr: CellzDirect (CLD) Gene Expression Assay for xenobiotic metabolism (CYP3A4) at 6 hours (AID 2283680)
How it was run: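 Primary human hepatocytes (two donor preparations) dosed; CYP3A4 mRNA harvested at 6 h and quantified by qNPA chemiluminescence. Gain of signal fitted against 0.2% DMSO vehicle; cytotoxicity flagged by phase-contrast morphology.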

[6] = read-out: HMG-CoA synthase (HMGCS2), HMGCS2 (gene 3158); experiment: CLD_HMGCS2_6hr: CellzDirect (CLD) Gene Expression Assay for HMG-CoA synthase (HMGCS2) at 6 hours (AID 2283682);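 note: actives raise HMGCS2 transcript above the 0.2% DMSO vehicle baseline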
How it was run: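 Primary human hepatocytes dosed daily with fresh chemical, 0.2% DMSO vehicle; HMGCS2 mRNA measured at 6 h by qNPA chemiluminescence. Gain of signal fitted against DMSO; cytotoxicity flagged from phase-contrast morphology.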

[7] = read-out: xenobiotic metabolism (CYP1A2), CYP1A2 (gene 1544); experiment: CLD_CYP1A2_24hr: CellzDirect (CLD) Gene Expression Assay for xenobiotic metabolism (CYP1A2) at 24 hours (AID 2283683)
How it was run: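 Primary human hepatocytes from two donor preparations dosed daily with multiple concentrations of chemical, 0.2% DMSO vehicle. CYP1A2 mRNA at 24 h quantified by qNPA chemiluminescence; gain of signal analyzed relative to DMSO. Cytotoxicity flagged by phase-contrast morphology.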

[8] = read-out: Broad substrate specificity ATP-binding cassette transporter ABCG2 (Homo sapiens) (UniProt Q9UNQ0); experiment: CLD_ABCG2_24hr: CellzDirect (CLD) Gene Expression Assay for ABC Transporter (ABCG2) at 24 hours (AID 2283685)
How it was run: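 Primary human hepatocytes were dosed daily with ToxCast chemicals at multiple concentrations (vehicle 0.2% DMSO). ABCG2 mRNA was measured at 24 h by qNPA chemiluminescence; induction was scored as gain of signal versus DMSO.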

[9] = read-out: Cytochrome P450 2B6 (Homo sapiens) (UniProt P20813); experiment: CLD_CYP2B6_24hr: CellzDirect (CLD) Gene Expression Assay for xenobiotic metabolism (CYP2B6) at 24 hours (AID 2283686)
How it was run: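 Primary human hepatocytes dosed daily for two days with fresh solutions, harvested at 24 hours; mRNA induction quantified by qNPA chemiluminescence, gain of signal vs 0.2% DMSO vehicle. Cytotoxicity annotated from phase-contrast morphology.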

[10] = read-out: sulfotransferase (SULT2A), SULT2A1 (gene 6822); experiment: CLD_SULT2A_24hr: CellzDirect (CLD) Gene Expression Assay for sulfotransferase (SULT2A) at 24 hours (AID 2283694)
How it was run: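 Primary human hepatocytes from two donor preparations were dosed daily with fresh solutions, vehicle 0.2% DMSO. At 24 h, lysates went to quantitative nuclease protection (qNPA) with S1 digestion and chemiluminescent readout. Cytotoxicity was annotated from phase-contrast morphology.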

[11] = read-out: glucuronosyltransferase (UGT1A1), UGT1A1 (gene 54658); experiment: CLD_UGT1A1_24hr: CellzDirect (CLD) Gene Expression Assay for glucuronosyltransferase (UGT1A1) at 24 hours (AID 2283696)
How it was run: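 Primary human hepatocytes from two donor preparations were dosed (0.2% DMSO vehicle) and harvested at 24 h; UGT1A1 mRNA induction was quantified by chemiluminescent qNPA, fitted as gain relative to DMSO.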

[12] = read-out: Cytochrome P450 3A4 (Homo sapiens) (UniProt P08684); experiment: CLD_CYP3A4_24hr: CellzDirect (CLD) Gene Expression Assay for xenobiotic metabolism (CYP3A4) at 24 hours (AID 2283689)
How it was run: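 Primary human hepatocytes from two donors dosed daily with fresh compound for two days, 0.2% DMSO vehicle. CYP3A4 mRNA at 24 hr by qNPA chemiluminescence; gain-of-signal fit versus DMSO, cytotoxicity flagged by morphology.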

[13] = read-out: ABC Transporter (ABCB1), ABCB1 (gene 5243); experiment: CLD_ABCB1_48hr: CellzDirect (CLD) Gene Expression Assay for ABC Transporter (ABCB1) at 48 hours (AID 2283695)
How it was run: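 Primary human hepatocytes from two donor preparations dosed daily on two consecutive days with 0.2% DMSO vehicle. Harvest at 48 h. ABCB1 mRNA quantified by qNPA with chemiluminescence and fitted for gain of signal versus DMSO.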

[14] = read-out: Glyceraldehyde-3-phosphate dehydrogenase (Homo sapiens) (UniProt P04406); experiment: CLD_GAPDH_6hr: CellzDirect (CLD) Gene Expression Assay for Baseline Control (Glyceraldehyde 3-phosphate dehydrogenase) at 6 hours (AID 2283681);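 note: active means increased signal relative to DMSO vehicle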
How it was run: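 Primary human hepatocytes from two donor preparations, dosed at multiple concentrations with 0.2% DMSO vehicle; GAPDH mRNA measured 6 h after dosing by chemiluminescent quantitative nuclease protection assay (qNPA) on denatured lysates. Serves as background control; cytotoxicity annotated by morphology.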

[15] = read-out: Cytochrome P450 2C9 (Homo sapiens) (UniProt P11712); experiment: CLD_CYP2C9_24hr: CellzDirect (CLD) Gene Expression Assay for xenobiotic metabolism (CYP2C9) at 24 hours (AID 2283688)
How it was run: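 Primary human hepatocytes from two donor preparations, dosed daily for two days at multiple concentrations; vehicle 0.2% DMSO. CYP2C9 mRNA induction at 24 h measured by qNPA chemiluminescence relative to DMSO; cytotoxicity annotated from morphology.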

[16] = read-out: Glyceraldehyde-3-phosphate dehydrogenase (Homo sapiens) (UniProt P04406); experiment: CLD_GAPDH_24hr: CellzDirect (CLD) Gene Expression Assay for Baseline Control (Glyceraldehyde 3-phosphate dehydrogenase) at 24 hours (AID 2283692)
How it was run: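 Primary human hepatocytes (two donor preparations) dosed daily for two days, 0.2% DMSO vehicle; GAPDH mRNA measured at 24 h by qNPA chemiluminescence as a background control, gain-of-signal fitted against DMSO.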

[17] = CLD_ACTIN_6hr: CellzDirect (CLD) Gene Expression Assay for Baseline Control (Actin) at 6 hours (AID 2283676);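 note: active means increased actin mRNA relative to DMSO vehicle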
How it was run: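 Primary human hepatocytes dosed with fresh chemical solutions (vehicle 0.2% DMSO), harvested at 6 h. Actin mRNA quantified by quantitative nuclease protection assay with chemiluminescent read-out, as background control relative to DMSO.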

[18] = read-out: ABC Transporter (ABCB1), ABCB1 (gene 5243); experiment: CLD_ABCB1_24hr: CellzDirect (CLD) Gene Expression Assay for ABC Transporter (ABCB1) at 24 hours (AID 2283684)
How it was run: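 Primary human hepatocytes, two donor preparations, dosed daily with fresh solutions; vehicle 0.2% DMSO; harvested at 24 h. ABCB1 mRNA measured by quantitative nuclease protection assay (chemiluminescence); morphology-based cytotoxicity annotated.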

Measured: AC50

Cytochrome P450 3A4 (Homo sapiens), sequence (P08684 whole entry, looked up): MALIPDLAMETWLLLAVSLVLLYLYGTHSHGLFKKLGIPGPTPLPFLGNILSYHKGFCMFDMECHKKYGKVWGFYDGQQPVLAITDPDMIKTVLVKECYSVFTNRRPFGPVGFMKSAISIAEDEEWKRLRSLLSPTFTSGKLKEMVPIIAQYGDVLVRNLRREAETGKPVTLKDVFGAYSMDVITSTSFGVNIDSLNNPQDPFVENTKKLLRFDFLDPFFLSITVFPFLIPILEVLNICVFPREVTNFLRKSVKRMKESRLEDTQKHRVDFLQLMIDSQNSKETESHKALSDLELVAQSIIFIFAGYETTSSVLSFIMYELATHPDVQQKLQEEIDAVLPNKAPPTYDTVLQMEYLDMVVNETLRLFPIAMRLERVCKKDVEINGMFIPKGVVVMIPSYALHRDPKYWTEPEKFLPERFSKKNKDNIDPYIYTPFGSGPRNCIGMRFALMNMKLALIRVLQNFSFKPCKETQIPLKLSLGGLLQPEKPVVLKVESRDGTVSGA
Cytochrome P450 2C19 (Homo sapiens), sequence (P33261 whole entry, looked up): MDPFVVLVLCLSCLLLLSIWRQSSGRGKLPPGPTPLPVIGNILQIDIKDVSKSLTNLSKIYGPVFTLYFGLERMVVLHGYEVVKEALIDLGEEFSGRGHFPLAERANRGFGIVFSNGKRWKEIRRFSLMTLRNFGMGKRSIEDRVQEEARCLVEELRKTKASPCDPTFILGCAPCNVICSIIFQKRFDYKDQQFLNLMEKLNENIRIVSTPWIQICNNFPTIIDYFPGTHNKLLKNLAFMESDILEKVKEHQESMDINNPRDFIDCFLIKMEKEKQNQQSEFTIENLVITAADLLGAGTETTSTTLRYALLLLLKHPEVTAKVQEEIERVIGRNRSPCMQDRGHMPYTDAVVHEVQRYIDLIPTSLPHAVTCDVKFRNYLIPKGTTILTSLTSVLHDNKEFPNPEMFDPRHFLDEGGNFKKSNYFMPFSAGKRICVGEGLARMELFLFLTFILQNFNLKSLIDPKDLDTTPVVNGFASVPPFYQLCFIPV
Glyceraldehyde-3-phosphate dehydrogenase (Homo sapiens), sequence (P04406 whole entry, looked up): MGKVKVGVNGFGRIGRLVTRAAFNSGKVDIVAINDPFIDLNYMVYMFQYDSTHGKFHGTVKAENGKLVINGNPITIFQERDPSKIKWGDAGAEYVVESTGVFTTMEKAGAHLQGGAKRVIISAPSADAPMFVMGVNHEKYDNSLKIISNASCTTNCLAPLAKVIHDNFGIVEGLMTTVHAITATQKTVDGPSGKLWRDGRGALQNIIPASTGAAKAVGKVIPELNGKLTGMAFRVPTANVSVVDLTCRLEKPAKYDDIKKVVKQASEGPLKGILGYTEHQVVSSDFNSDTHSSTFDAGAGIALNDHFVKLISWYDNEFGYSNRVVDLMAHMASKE
Broad substrate specificity ATP-binding cassette transporter ABCG2 (Homo sapiens), sequence (Q9UNQ0 whole entry, looked up): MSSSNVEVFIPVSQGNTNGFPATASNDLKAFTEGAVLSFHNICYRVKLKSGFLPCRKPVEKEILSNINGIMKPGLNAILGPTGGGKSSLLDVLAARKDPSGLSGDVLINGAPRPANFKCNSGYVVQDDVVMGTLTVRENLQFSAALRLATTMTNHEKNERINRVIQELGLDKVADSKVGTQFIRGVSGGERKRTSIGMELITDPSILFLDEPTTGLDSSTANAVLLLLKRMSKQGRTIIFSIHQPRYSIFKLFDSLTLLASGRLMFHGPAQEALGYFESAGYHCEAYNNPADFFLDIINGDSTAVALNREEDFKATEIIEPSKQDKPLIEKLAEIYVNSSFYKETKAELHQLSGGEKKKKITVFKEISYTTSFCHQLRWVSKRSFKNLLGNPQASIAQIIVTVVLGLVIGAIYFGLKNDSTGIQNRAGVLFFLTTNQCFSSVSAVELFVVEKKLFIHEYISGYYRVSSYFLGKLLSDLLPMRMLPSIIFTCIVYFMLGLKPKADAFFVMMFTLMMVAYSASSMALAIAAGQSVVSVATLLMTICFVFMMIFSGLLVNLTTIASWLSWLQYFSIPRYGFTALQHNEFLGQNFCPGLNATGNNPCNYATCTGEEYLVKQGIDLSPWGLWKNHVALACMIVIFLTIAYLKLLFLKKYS

CCOP(=S)(OCC)SCCSCC
inactive: [1] | [3] | [4] | [5] | [6] | [8] | [10]
active: [2] 14.1 µM | [7] 6.62 µM | [9] 3.91 µM | [11] 24.6 µM

COc1cccc(C(=O)NN(C(=O)c2cc(C)cc(C)c2)C(C)(C)C)c1C
active: [5] 0.886 µM | [7] 32.6 µM | [9] 2.35 µM | [12] 3.74 µM | [11] 4.26 µM
inactive: [1] | [3] | [4] | [6] | [8] | [10] | [13]

CCOP(=S)(OCC)OC(Cl)C(Cl)(Cl)Cl (stereo not given)
active: [2] 0.833 µM | [4] 4.82 µM | [5] 10.5 µM | [7] 15.5 µM | [9] 0.201 µM
not listed: [3] | [12] | [13] | [17] | [18]
inactive: all other assays above

C#CCC1=C(C)C(OC(=O)C2C(C=C(C)C)C2(C)C)CC1=O (stereo not given)
active: [4] 2.76 µM | [5] 2.84 µM | [7] 20 µM | [12] 4.64 µM
not listed: [2] | [3] | [9] | [13] | [18]
inactive: all other assays above

CC(C)N(C(=O)SCC(Cl)=C(Cl)Cl)C(C)C
active: [2] 5.4 µM | [4] 32.7 µM | [9] 20 µM | [12] 20 µM
inactive: [1] | [3] | [5] | [7] | [8] | [16] | [13]

CC1(C(=O)Nc2ccc(O)c(Cl)c2Cl)CCCCC1
active: [4] 10.1 µM
inactive: [1] | [3] | [5] | [14] | [6] | [9] | [10] | [11]

O=c1ccc(=O)[nH][nH]1
not listed: [2] | [9] | [10] | [12] | [13] | [17]
inactive: all other assays above

CCC(=O)Nc1ccc(Cl)c(Cl)c1
inactive: [1] | [3] | [6] | [12] | [10] | [11]
active: [4] 61.3 µM | [7] 3.95 µM | [9] 3.95 µM
